From PubChem BioAssay come the findings set out here.

Molecules are shown by their SMILES. “And” between values parts separate entries of the source, which are not always exact repeats. Equal entries are not always repeated. Results filed as inconclusive are left out. For some of these results: Measured potencies and affinities stand elsewhere. The source made the active and inactive calls.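 How the source made its calls, unless noted: active means at least 20% inhibition of 6-phosphogluconate dehydrogenase activity; inactive means the rest.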

Assay [1] concerns the target 6-phosphogluconate dehydrogenase, decarboxylating (Homo sapiens) (UniProt P52209). The assay can be described thus: 6PGD enzyme inhibitors, primary screen, biochemical, human, recombinant enzyme, NADPH absorbance (AID 1159550). As to conditions: recombinant 6PGD, NADPH absorbance 341 nm; at 10 µM; stronger effect = higher value.
The nature of assay [2]: differential killing of epithelial or mesenchymal cells, primary screen, imaging, PC-3E GFP, TEM4-18 mCherry, co-culture (AID 1345086;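 active means compounds killing one labelled cell type while sparing the other, by normalised counts and ratio limits, not self-fluorescent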;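 on all read-outs here: cells exposed to compound for 72 h before imaging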;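 on red/green cell ratio (normalised): normalised mesenchymal count divided by normalised epithelial count so high means epithelial killing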). The following applies: imaging cell counts, at 1 µM; for red/green cell ratio (normalised): actives lie on both sides.
Assay [3] concerns Aerobactin synthetase IucA (Klebsiella pneumoniae hvKP1). The assay can be described thus: Biochemical IucA enzyme inhibition primary screen of the Spectrum library (AID 1346200; call rule not given here;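 further: 100% = wells without compound and 0% = wells lacking enzyme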). The following applies: malachite green pyrophosphate, A620, at 8 µM, stronger effect = lower value.
Assay [4] addresses Mitogen-activated protein kinase 7 (Homo sapiens) (UniProt Q13164). The experiment in a line: ERK5 transactivation activators in reporter cells, primary screen, cell-based, HTS (AID 1508626;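 active means luciferase signal above three times the same-plate solvent-only control wells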;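 further: luciferase driven by Gal4-ERK5 fusion binding five Gal4 sites before minimal TATA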). As to conditions: HeLa Gal4-ERK5 transactivation, 18 h, at 5 µM, stronger effect = higher value.
Assay [5] in a line: suppressors of polyQ aggregation in yeast, 75Q-TubU reporter (AID 1593). As to conditions: Yeast 75Q polyglutamine aggregation reporter.
Assay [6] in a line: rescue of polyQ-huntingtin neuronal dysfunction in worms, whole organism, C. elegans mechanosensory neurons, N-terminal huntingtin (AID 1599). As to conditions: touch response, stronger effect = higher value.
Assay [7] can be described thus: inhibitors of mitochondrial cytochrome c release, biochemical, purified mitochondria (AID 1603).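 Further: mouse liver mitochondria challenged with calcium chloride; signal normalized to the plate average as 100%.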 As to conditions: stronger effect = lower value.
A short description of assay [8]: inhibitors of polyQ protein aggregation (AID 1604). The following applies: polyglutamine-induced protein aggregation inhibition assay; stronger effect = higher value; tested at 2.5 µM.
Assay [9] in a line: enhancers of glutamate uptake in motor neurons, MN-1 cell line (AID 1612).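 Further: tested at 1 µM final; 0% = mean of DMSO vehicle wells on each plate; positive means more glutamate uptake than control and negative means less.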 As to conditions: MN-1 motor neuron cells, stronger effect = higher value.
Assay [10] in a line: reducers of polyQ inclusions in PC12 cells, cell-based, NGF-treated PC12, GFPQ80 (AID 1614).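 Further: lower means fewer inclusions and 0 means no inclusions at all.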 The following applies: PC12 NGF-treated GFP-polyQ80 inclusion reduction.
A short description of assay [11]: suppressors of polyglutamine aggregation in yeast, 75Q-TubH (AID 1616). As to conditions: S. cerevisiae 75Q-TubH polyglutamine aggregation suppression; stronger effect = higher value.
Assay [12] has as its target ATP-dependent translocase ABCB1 (Homo sapiens) (UniProt P08183). The experiment in a line: MDR1 (ABCB1) efflux transporter inhibition, cell-based (AID 377; in the data active means fluorescence slope change above about 50%). The following applies: MDR1-expressing cells, fluorescent substrate accumulation slope; stronger effect = higher value; concentration not given here.
The nature of assay [13]: polyglutamine-triggered caspase-3 activation inhibitors, cell-based (AID 1583). The following applies: polyglutamine-induced caspase-3 activation, cell assay; stronger effect = higher value;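 tested at 10 µM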.
The nature of assay [14]: sensitizers of A549 cells to miR-34 induction, primary screen, imaging, A549 dox-inducible miR-34, nuclei and caspase counts (AID 1347080;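 active means compounds whose cell count with miR-34 switched on is under 0.7 times the count with it off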). As to conditions: A549 miR-34 inducible, Hoechst nuclei count, 48 h.
The target in assay [15] is NAD(+) hydrolase SARM1 (Homo sapiens) (UniProt Q6SZW1). The experiment in a line: SARM1 TIR NADase inhibitors, cell lysate, NAD-Glo luminescence (AID 1508614;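 active means compound whose remaining NAD level is above about 45 nM, limit read from the data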). As to conditions: SAM-TIR HEK293T lysate NADase, at 1 µM, stronger effect = higher value.
Assay [16] in a line: liver-stage malaria parasite growth inhibition, primary screen, cell-based, HepG2, luciferase luminescence, HepG2 viability (AID 624349; in the data active means parasite load remaining mostly below about 12%, no sharp cut-off; inactive means mostly above about 10%;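 further: 100% = mean of DMSO negative control wells on the same plate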). As to conditions: P. berghei liver stage in HepG2, luciferase luminescence, concentration not given here; parasite load remaining: stronger effect = lower value; viability: measured here: HepG2 viability without parasites.
A short description of assay [17]: viability rescue of complex I mutant cybrids, primary screen, cell-based, galactose medium, ATP luminescence (AID 1645843;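 active means z-score of at least 1.8 in each of two replicates, scored against plate mean and spread of sample wells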;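 further: positive z means more ATP and so rescue of galactose-driven cybrid death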). The following applies: complex I mutant cybrid cells, 72 h, stronger effect = higher value.
Where [18] appears, read: measured here: epithelial PC-3E GFP cell survival.
[19] abbreviates: measured here: mesenchymal TEM4-18 mCherry cell survival.
Setting [20] is: measured here: relative caspase fold change +Dox/-Dox.
The mark [21] stands for this setting: measured here: total cells with miR-34 induction, stronger effect = lower value.
[22] abbreviates: measured here: total cells without miR-34 induction.

6-phosphogluconate dehydrogenase, decarboxylating (Homo sapiens), sequence (P52209 whole entry, looked up): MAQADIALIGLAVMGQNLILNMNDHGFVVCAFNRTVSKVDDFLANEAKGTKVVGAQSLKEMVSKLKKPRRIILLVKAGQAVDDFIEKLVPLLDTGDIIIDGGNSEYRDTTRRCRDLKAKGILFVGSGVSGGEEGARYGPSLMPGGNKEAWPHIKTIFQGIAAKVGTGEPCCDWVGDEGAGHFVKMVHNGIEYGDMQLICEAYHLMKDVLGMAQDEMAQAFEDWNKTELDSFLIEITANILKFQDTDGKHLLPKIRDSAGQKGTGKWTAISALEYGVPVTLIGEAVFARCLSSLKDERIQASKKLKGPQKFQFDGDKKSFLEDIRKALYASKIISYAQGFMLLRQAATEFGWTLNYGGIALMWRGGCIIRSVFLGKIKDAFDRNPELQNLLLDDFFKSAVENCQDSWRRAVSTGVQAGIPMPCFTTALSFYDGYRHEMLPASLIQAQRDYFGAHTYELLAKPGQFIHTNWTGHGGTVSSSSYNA
Mitogen-activated protein kinase 7 (Homo sapiens), sequence (Q13164 whole entry, looked up, the tested form may be a part): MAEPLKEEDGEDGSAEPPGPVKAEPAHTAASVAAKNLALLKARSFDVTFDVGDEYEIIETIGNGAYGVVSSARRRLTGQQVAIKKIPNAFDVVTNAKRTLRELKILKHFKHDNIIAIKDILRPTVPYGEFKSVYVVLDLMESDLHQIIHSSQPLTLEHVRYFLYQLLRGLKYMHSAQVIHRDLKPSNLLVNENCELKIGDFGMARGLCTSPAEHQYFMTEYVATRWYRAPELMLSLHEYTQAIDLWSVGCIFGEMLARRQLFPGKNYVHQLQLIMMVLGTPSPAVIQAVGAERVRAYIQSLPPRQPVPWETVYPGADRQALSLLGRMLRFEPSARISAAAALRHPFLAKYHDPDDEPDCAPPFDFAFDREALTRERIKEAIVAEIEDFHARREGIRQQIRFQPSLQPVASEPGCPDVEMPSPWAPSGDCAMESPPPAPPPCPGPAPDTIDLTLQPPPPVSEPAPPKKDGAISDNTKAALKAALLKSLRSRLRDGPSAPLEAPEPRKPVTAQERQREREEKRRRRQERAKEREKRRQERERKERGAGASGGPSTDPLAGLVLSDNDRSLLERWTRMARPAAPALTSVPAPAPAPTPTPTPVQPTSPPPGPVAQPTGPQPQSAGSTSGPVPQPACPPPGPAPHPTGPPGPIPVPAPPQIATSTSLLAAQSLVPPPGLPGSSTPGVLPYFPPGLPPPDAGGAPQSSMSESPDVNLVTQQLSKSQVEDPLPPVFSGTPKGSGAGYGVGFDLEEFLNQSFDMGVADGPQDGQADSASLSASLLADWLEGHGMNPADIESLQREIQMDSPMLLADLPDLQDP
NAD(+) hydrolase SARM1 (Homo sapiens), sequence (Q6SZW1 whole entry, looked up): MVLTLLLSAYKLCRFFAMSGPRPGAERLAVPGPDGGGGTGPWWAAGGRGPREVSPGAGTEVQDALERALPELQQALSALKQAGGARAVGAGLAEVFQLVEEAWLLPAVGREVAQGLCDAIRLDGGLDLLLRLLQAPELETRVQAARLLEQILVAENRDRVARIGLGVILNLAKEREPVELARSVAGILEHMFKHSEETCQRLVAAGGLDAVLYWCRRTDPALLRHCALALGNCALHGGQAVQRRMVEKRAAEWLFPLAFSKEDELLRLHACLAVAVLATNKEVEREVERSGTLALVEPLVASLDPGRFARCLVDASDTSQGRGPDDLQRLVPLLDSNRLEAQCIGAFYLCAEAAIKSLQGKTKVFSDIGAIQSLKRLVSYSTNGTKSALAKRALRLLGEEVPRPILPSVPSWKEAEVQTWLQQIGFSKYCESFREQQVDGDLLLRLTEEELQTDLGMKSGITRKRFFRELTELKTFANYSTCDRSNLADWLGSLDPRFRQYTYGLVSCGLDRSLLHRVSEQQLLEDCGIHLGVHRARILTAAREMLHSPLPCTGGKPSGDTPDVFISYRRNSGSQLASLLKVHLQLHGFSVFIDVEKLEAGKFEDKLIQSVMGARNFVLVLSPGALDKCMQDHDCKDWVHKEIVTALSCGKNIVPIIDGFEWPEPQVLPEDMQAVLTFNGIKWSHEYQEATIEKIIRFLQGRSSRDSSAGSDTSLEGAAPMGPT
ATP-dependent translocase ABCB1 (Homo sapiens), sequence (P08183 whole entry, looked up): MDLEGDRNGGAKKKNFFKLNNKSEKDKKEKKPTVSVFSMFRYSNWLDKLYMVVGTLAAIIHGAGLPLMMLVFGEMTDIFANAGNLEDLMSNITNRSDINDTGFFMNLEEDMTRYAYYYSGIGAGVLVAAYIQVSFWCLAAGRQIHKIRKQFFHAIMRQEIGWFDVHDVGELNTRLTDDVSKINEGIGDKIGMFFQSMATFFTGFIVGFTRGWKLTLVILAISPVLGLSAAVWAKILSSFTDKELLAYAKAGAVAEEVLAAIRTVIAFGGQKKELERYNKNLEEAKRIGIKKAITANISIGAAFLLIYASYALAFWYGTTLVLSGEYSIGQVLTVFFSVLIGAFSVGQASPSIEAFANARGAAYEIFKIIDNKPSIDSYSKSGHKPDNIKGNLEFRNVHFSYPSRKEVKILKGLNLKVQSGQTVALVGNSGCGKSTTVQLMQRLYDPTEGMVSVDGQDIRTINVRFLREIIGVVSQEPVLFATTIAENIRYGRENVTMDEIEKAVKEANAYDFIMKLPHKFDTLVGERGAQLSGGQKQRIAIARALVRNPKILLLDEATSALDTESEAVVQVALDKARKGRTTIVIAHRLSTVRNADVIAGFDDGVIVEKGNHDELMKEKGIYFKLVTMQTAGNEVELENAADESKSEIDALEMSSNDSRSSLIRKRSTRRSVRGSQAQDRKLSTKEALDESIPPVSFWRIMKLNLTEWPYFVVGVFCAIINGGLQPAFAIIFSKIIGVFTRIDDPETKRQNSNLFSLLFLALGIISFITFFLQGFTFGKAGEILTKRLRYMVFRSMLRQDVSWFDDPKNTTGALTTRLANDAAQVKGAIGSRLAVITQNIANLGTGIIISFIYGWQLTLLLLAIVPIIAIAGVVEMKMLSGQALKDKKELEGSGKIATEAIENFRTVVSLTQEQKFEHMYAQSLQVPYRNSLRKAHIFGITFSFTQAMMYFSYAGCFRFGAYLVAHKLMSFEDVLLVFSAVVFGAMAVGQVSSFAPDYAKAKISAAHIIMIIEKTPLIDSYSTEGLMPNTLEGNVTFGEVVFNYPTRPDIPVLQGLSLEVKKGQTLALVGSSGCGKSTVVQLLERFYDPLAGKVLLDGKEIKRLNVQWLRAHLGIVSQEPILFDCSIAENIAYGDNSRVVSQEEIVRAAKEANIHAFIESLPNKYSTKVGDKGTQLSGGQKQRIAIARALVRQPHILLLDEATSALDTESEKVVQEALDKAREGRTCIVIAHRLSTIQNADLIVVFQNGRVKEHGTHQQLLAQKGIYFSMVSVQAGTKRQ

As for `CC(C)=CCCC1(C)C=Cc2c(O)c3c(c(CC=C(C)C)c2O1)OC12C(CC4CC1C(C)(C)OC2(C/C=C(/C)C(=O)O)C4O)C3=O` (centres undefined), in assay [1], the inhibition was -6.13% (inactive). The red/green cell ratio (normalised) in assay [2] was 1.11 (inactive). The normalised cell number in [2] (setting [18]) was 0.96; in [2] (setting [19]), 1.07. Further, the activity remaining in [3] is 119% (inactive). Besides, the luciferase signal in [4] is 96 AU (inactive).
Turning to `COc1cc2c(c(OC)c1OC)-c1ccc(O)c(=O)cc1[C@@H](NC(C)=O)CC2`, in assay [1], the inhibition is 7.64% (inactive). Further, the activity remaining in assay [3] was 120% (inactive).
In assay [5], `C[C@]12CCC3C(CC[C@]4(O)C[C@@H](O)CC[C@]34C=O)[C@@]1(O)CCC2C1=CC(=O)OC1` (some centres undefined) came in with a score of 1.09. In assay [6], this molecule registered a rescue above control of 6.59. Also, in assay [7], the cytochrome c release ratio is 1.29. This molecule showed an inhibition of aggregation in assay [8] of 62.8%. In addition, the glutamate uptake change in assay [9] is 13.8%. The same molecule gave an inclusion score in [10] of 0. This molecule also displayed an aggregation suppression score in [11] of 1.29. In addition, in assay [1], the inhibition was 14.9% (inactive). The red/green cell ratio (normalised) in [2] was 0.2 (inactive). Moreover, the figures for the normalised cell number in [2] (setting [18]) and in assay [2] (setting [19]) were 0.18 and 0.04, respectively. For the same molecule, the activity remaining in [3] was 79.3% (inactive).
Turning to `COc1cc2c(cc1OC)[C@@H]1C(=O)c3ccc(O)c(CC=C(C)C)c3O[C@@H]1CO2`, the inhibition in assay [1] is -10.7% (inactive). In addition, the activity remaining in [3] was 103% (inactive).
Take `CC1C[C@H]2CC(=O)[C@H]3CCCN4CCC[C@H]2[C@]34C1` (some centres undefined): in assay [1], the inhibition is -1.6% (inactive). Moreover, the activity remaining in assay [3] is 91.3% (inactive).
With `c1ccc2c(c1)[nH]c1cnccc12`, in assay [12], the fluorescence slope change was 73% (active). Also, in assay [1], the inhibition is 1.67% (inactive). Further, in assay [2], the red/green cell ratio (normalised) is 1 (inactive). Further, the normalised cell number in assay [2] (setting [18]) and in assay [2] (setting [19]) was 0.91 throughout. In addition, the activity remaining in assay [3] is 105% (inactive). The luciferase signal in [4] is 44 AU (inactive).
In the case of `C[C@@H]([C@H](O)c1ccccc1)N(C)C`, the inhibition in assay [13] is -9.65%; in assay [1] it was 4.3% (inactive). The molecule also showed a score in assay [5] of 1.49. The same molecule displayed a rescue above control in [6] of -3.5. Besides, the cytochrome c release ratio in [7] came out at 0.95. For the same molecule, the inhibition of aggregation in assay [8] amounted to 81%. Besides, the glutamate uptake change in assay [9] came out at 13.8%. In addition, the inclusion score in [10] was 2. Besides, in assay [11], the aggregation suppression score turned out to be 1.19. The red/green cell ratio (normalised) in assay [2] is 0.91 (inactive). For the same molecule, the normalised cell number in assay [2] (setting [18]) came out at 1.19; in [2] (setting [19]) it was 1.09. The fold change in [14] (stronger effect = lower value) was 0.94 (inactive); in [14] (setting [20]) it was 0.912. For the same molecule, the cell count in assay [14] (setting [21]) is 8870; in assay [14] (setting [22]), 9440. For the same molecule, the remaining NAD in assay [15] was 10 nM (inactive). In addition, in assay [4], the luciferase signal was 108 AU (inactive).
`O=c1cccc2n1CC1CNC[C@H]2C1`: the parasite load remaining in [16] was 134% (inactive). The viability in assay [16] worked out at 104%. The inhibition in assay [1] is -36.3% (inactive). In addition, the fold change was 0.809 (inactive) and 0.946 (inactive) in [14] (stronger effect = lower value, cell number ratio, induced over uninduced); 1.71 and 1.27 in [14] (setting [20]). The cell count is 8130 and 8990 in [14] (setting [21]); 10000 and 9510 in assay [14] (setting [22]). The remaining NAD in assay [15] was 10 nM (inactive). In addition, the luciferase signal in assay [4] is 60 AU (inactive). Also, the z-score in [17] was 1.16 (inactive).
As to `CC(C)N(C(=O)SCC(Cl)=C(Cl)Cl)C(C)C`, the inhibition in [1] is 4.75% (inactive). Besides, in [3], the activity remaining is 102% (inactive).
`COc1cccc2c1cc([N+](=O)[O-])c1c(C(=O)O)cc3c(c12)OCO3`: the inhibition in [1] was -5.9% (inactive). Also, the activity remaining in [3] is 103% (inactive). Also, the fold change in assay [14] (stronger effect = lower value) was 1.04 (inactive); in assay [14] (setting [20]) it was 1.14. The cell count in [14] (setting [21]) was found to be 4170; in assay [14] (setting [22]) it was 4020. For the same molecule, in assay [4], the luciferase signal was 36 AU (inactive).
Regarding `CNc1ccc(C(=O)CC(O)CCC(C)C2OC(=O)CC(O)CC(=O)CC(O)CC(O)CC(O)CC(O)CC3(O)CC(O)C(C(=O)OC)C(CC(O[C@@H]4O[C@H](C)[C@@H](O)[C@H](N)[C@@H]4O)/C=C/C=C/C=C/C=C/C=C/C=C/C=C/C2C)O3)cc1` (some centres undefined), the parasite load remaining in assay [16] was 132% (inactive) and 33.6% (inactive). Further, the viability in [16] is 90% and 101%. Also, the inhibition in [1] is 2.08% (inactive). Also, the red/green cell ratio (normalised) in assay [2] is 1.39 (inactive). In addition, the normalised cell number is 0.82 in assay [2] (setting [18]) and 1.14 in assay [2] (setting [19]). Also, the values for the fold change in [14] (stronger effect = lower value) and in [14] (setting [20]) were 0.878 (inactive) and 3.37, respectively. For the same molecule, the cell count in [14] (setting [21]) was determined as 11000; in assay [14] (setting [22]), 12500. Also, the remaining NAD in [15] was 10 nM (inactive).

The term inhibition denotes the relative decrease from the control value, in per cent. One may read the viability as a read-out of living cells in per cent, often relative to untreated cells.
